Experimental data: PubChem BioAssay AID1159580 (chemical genetic matrix, 2015)
Where “and” joins values, the source holds several entries; their conditions need not be identical. Equal entries are not always repeated. The whole screen tested about 5,500 compounds, of which about 2,000 (36%) were called active. About 18% were inconclusive and are not listed. Cut-off read from the data, not from the text of the source: active = normalized growth mostly below about 0.91 (no sharp cut-off); inconclusive = no clear call, values can overlap the other calls; inactive = mostly above about 0.92. The list shows a part of the results.

Assay: chemical genetic growth profiling, strain panel (AID 1159580);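 note: tested at 20 µM; growth read once vehicle control cultures reached saturation at 30 °C; 1 = growth at the plate median or of vehicle wells; lower values mean less growth of the strain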
Conditions: S. cerevisiae deletion strains, growth OD

Measured: normalized growth

COc1ccc2ccc(=O)oc2c1
inactive: locus YAL013W, strain DEP1, active compounds read low 1.01 | locus YAL021C, strain ccr4, active compounds read low 1 | locus YAL026C, strain drs2, active compounds read low 1 | locus YAL030W, strain snc1, active compounds read low 1 | locus YBL061C, strain skt5, active compounds read low 1 | locus YBR009C, strain hhf1, active compounds read low 1.02 | locus YBR021W, strain FUR4, active compounds read low 0.997 | locus YBR023C, strain chs3, active compounds read low 1.01 | locus YBR171W, strain sec66, active compounds read low 0.988 | locus YBR229C, strain ROT2, active compounds read low 1.02 | locus YBR231C, strain swc5, active compounds read low 0.987 | locus YBR279W, strain paf1, active compounds read low 1 | locus YCL011C, strain gbp2, active compounds read low 0.98 | locus YCL016C, strain dcc1, active compounds read low 1 | locus YCL029C, strain bik1, active compounds read low 0.999 | locus YCL061C, strain MRC1, active compounds read low 1 | locus YCL069W, strain vba3, active compounds read low 0.988 | locus YCR088W, strain abp1, active compounds read low 0.992 | locus YDL005C, strain med2, active compounds read low 0.996 | locus YDL035C, strain GPR1, active compounds read low 1.04 | locus YDL040C, strain nat1, active compounds read low 1 | locus YDL074C, strain BRE1, active compounds read low 1.04 | locus YDL101C, strain DUN1, active compounds read low 1.01 | locus YDL185W, strain tfp1, active compounds read low 1.03 | locus YDL192W, strain arf1, active compounds read low 1.01 | locus YDR001C, strain nth1, active compounds read low 0.991 | locus YDR069C, strain doa4, active compounds read low 0.99 | locus YDR101C, strain arx1, active compounds read low 0.985 | locus YDR137W, strain rgp1, active compounds read low 0.977 | locus YDR150W, strain NUM1, active compounds read low 1.01 | locus YDR159W, strain sac3, active compounds read low 0.973 | locus YDR162C, strain NBP2, active compounds read low 1.03 | locus YDR195W, strain ref2 1.01 | locus YDR297W, strain sur2, active compounds read low 1 | locus YDR318W, strain mcm21, active compounds read low 1.02 | locus YDR334W, strain swr1, active compounds read low 0.987 | locus YDR335W, strain msn5, active compounds read low 0.998 | locus YDR388W, active compounds read low 1.04 | locus YDR392W, strain spt3, active compounds read low 0.964 | locus YDR502C, strain sam2, active compounds read low 1.02 | locus YEL003W, strain gim4, active compounds read low 1.01 | locus YEL037C, strain rad23, active compounds read low 1 | locus YEL061C, strain CIN8 (second series), active compounds read low 0.983 | locus YEL061C, strain CIN8, active compounds read low 1.01 | locus YER015W, strain faa2, active compounds read low 1 | locus YER016W, strain bim1, active compounds read low 1 | locus YER110C, active compounds read low 1.02 | locus YER111C, strain swi4, active compounds read low 0.998 | locus YER155C, strain BEM2 (second series), active compounds read low 0.97 | locus YER155C, strain BEM2, active compounds read low 1 | locus YER167W, strain BCK2, active compounds read low 1.01 | locus YFR010W, strain ubp6, active compounds read low 0.98 | locus YGL078C, strain dbp3, active compounds read low 1.01 | locus YGL086W, strain mad1, active compounds read low 1.02 | locus YGL167C, strain pmr1, active compounds read low 1.02 | locus YGL173C, strain kem1, active compounds read low 1.02 | locus YGL227W, strain vid30, active compounds read low 0.983 | locus YGL240W, strain doc1, active compounds read low 0.973 | locus YGL248W, strain PDE1, active compounds read low 1.05 | locus YGL253W, strain hxk2, active compounds read low 0.986 | locus YGR135W, strain pre9, active compounds read low 1.01 | locus YGR252W, strain gcn5, active compounds read low 0.964 | locus YHR013C, strain ard1, active compounds read low 1.04 | locus YHR027C, strain rpn1, active compounds read low 0.999 | locus YHR030C, strain SLT2, active compounds read low 1.02 and 0.994 | locus YHR079C, strain IRE1 (second series), active compounds read low 1.01 | locus YHR079C, strain IRE1, active compounds read low 0.997 | locus YHR094C, strain hxt1, active compounds read low 1.04 | locus YHR129C, strain ARP1, active compounds read low 1.02 | locus YHR142W, strain chs7, active compounds read low 1.01 | locus YHR200W, strain rpn10, active compounds read low 1.01 | locus YIL066C, strain RNR3, active compounds read low 1.02 | locus YIL073C, strain SPO22, active compounds read low 1.11 | locus YIL125W, strain kgd1, active compounds read low 1.03 | locus YIR030C, strain dcg1, active compounds read low 1.01 | locus YJL092W, strain hpr5, active compounds read low 0.998 | locus YJL095W, strain BCK1 (second series), active compounds read low 1.01 | locus YJL095W, strain BCK1, active compounds read low 1.01 and 1.02 | locus YJL115W, strain asf1, active compounds read low 0.992 | locus YJL129C, strain trk1, active compounds read low 0.99 | locus YJL134W, strain LCB3, active compounds read low 1.01 | locus YJL154C, strain vps35, active compounds read low 0.999 | locus YJL164C, strain tpk1, active compounds read low 1.02 | locus YJL166W, strain qcr8, active compounds read low 1.01 | locus YJL168C, strain set2, active compounds read low 1.02 | locus YJL187C, strain SWE1 (second series), active compounds read low 1.02 | locus YJL187C, strain SWE1, active compounds read low 0.995 | locus YJR066W, strain TOR1, active compounds read low 0.934 | locus YKL009W, strain mrt4, active compounds read low 1 | locus YKL068W, active compounds read low 1.04 | locus YKL085W, strain MDH1 (second series), active compounds read low 1.02 | locus YKL085W, strain MDH1, active compounds read low 1.02 | locus YKL160W, strain elf1, active compounds read low 1.02 | locus YKR001C, strain vps1, active compounds read low 1.03 | locus YKR026C, strain gcn3, active compounds read low 0.98 | locus YKR091W, strain srl3, active compounds read low 1.02 | locus YLL001W, strain dnm1, active compounds read low 0.985 | locus YLL026W, active compounds read low 1 | locus YLL041C, strain sdh2, active compounds read low 0.996 | locus YLR027C, strain aat2, active compounds read low 0.992 | locus YLR039C, strain RIC1, active compounds read low 1.15 | locus YLR058C, strain SHM2, active compounds read low 1.02 | locus YLR102C, strain apc9, active compounds read low 1.03 | locus YLR113W, strain HOG1, active compounds read low 1.02 | locus YLR221C, strain rsa3, active compounds read low 0.987 | locus YLR258W, strain gsy2, active compounds read low 1.02 | locus YLR262C, strain YPT6 (second series), active compounds read low 1.02 | locus YLR268W, strain sec22, active compounds read low 1.02 | locus YLR320W, strain mms22, active compounds read low 0.993 | locus YLR330W, strain CHS5, active compounds read low 1.03 | locus YLR342W, strain FKS1 (second series), active compounds read low 1.05 | locus YLR342W, strain FKS1, active compounds read low 1 | locus YLR357W, strain rsc2, active compounds read low 0.984 | locus YLR370C, strain arc18, active compounds read low 0.989 | locus YLR371W, strain rom2, active compounds read low 1.05 | locus YLR384C, strain iki3, active compounds read low 0.995 | locus YLR418C, strain cdc73, active compounds read low 1.02 | locus YML016C, strain PPZ1, active compounds read low 1.02 | locus YML032C, strain rad52, active compounds read low 0.997 | locus YML120C, strain ndi1, active compounds read low 0.999 | locus YML124C, strain tub3, active compounds read low 1.02 | locus YMR058W, strain fet3, active compounds read low 0.98 | locus YMR078C, strain ctf18, active compounds read low 1.01 | locus YMR125W, strain sto1, active compounds read low 0.984 | locus YMR129W, active compounds read low 1.01 | locus YMR205C, strain PFK2, active compounds read low 1.06 | locus YMR223W, strain ubp8, active compounds read low 1.02 | locus YMR231W, strain pep5, active compounds read low 0.996 | locus YMR307W, strain GAS1, active compounds read low 1.09 | locus YNL067W, strain RPL9B, active compounds read low 1.01 | locus YNL071W, strain lat1, active compounds read low 1.01 | locus YNL153C, strain GIM3, active compounds read low 1.01 | locus YNL183C, strain NPR1, active compounds read low 0.949 | locus YNL209W, strain ssb2, active compounds read low 1.01 | locus YNL233W, strain BNI4, active compounds read low 1.04 | locus YNL248C, strain rpa49, active compounds read low 0.974 | locus YNL250W, strain rad50, active compounds read low 1.07 | locus YNL271C, strain bni1, active compounds read low 1.01 | locus YNL298W, strain CLA4, active compounds read low 0.997 | locus YNL307C, strain MCK1, active compounds read low 1.03 | locus YNL322C, strain KRE1 (second series), active compounds read low 1 | locus YNL322C, strain KRE1, active compounds read low 1 | locus YNR049C, strain mso1, active compounds read low 1 | locus YNR052C, strain pop2, active compounds read low 1.04 | locus YOL006C, strain TOP1, active compounds read low 1.09 | locus YOL012C, strain htz1 0.887 | locus YOL147C, strain pex11, active compounds read low 1.02 | locus YOR001W, strain rrp6, active compounds read low 0.954 | locus YOR061W, strain CKA2, active compounds read low 1.02 | locus YOR069W, strain VPS5, active compounds read low 0.999 | locus YOR070C, strain gyp1, active compounds read low 1.01 | locus YOR080W, strain dia2, active compounds read low 1 | locus YOR083W, strain WHI5, active compounds read low 1.06 | locus YOR106W, strain vam3, active compounds read low 1.01 | locus YOR136W, strain idh2, active compounds read low 1.01 | locus YOR144C, strain elg1, active compounds read low 1.01 | locus YOR184W, strain ser1, active compounds read low 1 | locus YOR231W, strain MKK1, active compounds read low 1.01 | locus YOR265W, strain rbl2, active compounds read low 0.996 | locus YOR270C, strain vph1, active compounds read low 1.07 | locus YOR290C, strain snf2, active compounds read low 0.995 | locus YOR316C, strain cot1, active compounds read low 1.01 | locus YPL051W, strain arl3, active compounds read low 0.995 | locus YPL055C, strain LGE1, active compounds read low 1.07 | locus YPL078C, strain atp4, active compounds read low 1.01 | locus YPL106C, strain sse1, active compounds read low 0.98 | locus YPL240C, strain hsp82, active compounds read low 0.995 | locus YPL241C, strain CIN2, active compounds read low 1.02 | locus YPL256C, strain CLN2, active compounds read low 0.994 | locus YPR119W, strain clb2, active compounds read low 1.01 | locus YPR141C, strain kar3, active compounds read low 1.01 | locus YPR163C, strain tif3, active compounds read low 1.02 | locus YPR167C, strain met16, active compounds read low 1.02 | strain wtn01, active compounds read low 1.01
